Results reported in PubChem BioAssay.
Active and inactive are the calls of the source.

Legend:
[1] = E. coli DRC41 culture turbidity changes, primary screen, E. coli filamentation inducer project, strain DRC41, OD650, 48 h (AID 1152);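 further: E. coli MC1000 strain DRC41 lacking acrAB efflux pump and sulA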; conditions: E. coli DRC41 (acrAB sulA), higher = more signal, called active from +8 up or from −8 down
[2] = small-molecule binders of probe aLefty1, primary screen, biochemical, small-molecule microarray, 635/667 nm fluorescence (AID 1153); conditions: higher = more signal;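 further: score merges spot fluorescence with signal-to-noise ratio from the scanned slide images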
[3] = PSAC antagonists in infected red cells, primary screen, cell-based, P. falciparum Indochina, OD700, 1 h (AID 1154); conditions: P. falciparum Indochina infected RBC osmotic lysis, higher = more signal, called active from +8 up or from −8 down
[4] = PSAC antagonists in infected red cells, primary screen, cell-based, P. falciparum Indochina, OD700, 2 h (AID 1155);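 further: lysis reports solute entry through the parasite surface anion channel PSAC; channel blockers reduce lysis of infected cells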; conditions: P. falciparum Indochina infected erythrocytes, osmotic lysis OD700; higher = more signal, called active from +8 up or from −8 down
[5] = osmotic lysis modulators in infected erythrocytes, primary screen, PSAC antagonist project, cell-based, P. falciparum Indochina, OD700, 3 h (AID 1156); conditions: higher = more signal, called active from +8 up or from −8 down
[6] = PSAC antagonists in infected red cells, primary screen, cell-based, P. falciparum Indochina, OD700, 18 h (AID 1157); conditions: P. falciparum Indochina infected erythrocytes, osmotic lysis OD700, 18 h; higher = more signal, called active from +8 up or from −8 down
[7] = modulators of S6 phosphorylation in cells, primary screen, cell-based, A549, cytoblot, luminescence, serum-stimulated (AID 1158); conditions: A549 phospho-S6 cytoblot, 5 h, higher = more signal;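 further: serum-stimulated A549 lung adenocarcinoma cells; signal is phosphorylated S6 detected by cytoblot immunostaining with HRP secondary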
[8] = target: NADPH oxidase 2 (Homo sapiens) (UniProt P04839); assay: NOX2-dependent H2O2 signal modulators, primary screen, NOX inhibitor project, cell-based, HEK293-NOX2, PMA-stimulated, Amplex Red fluorescence (AID 1159); conditions: 45 min, higher = more signal, called active from +8 up or from −8 down; further: test concentration not given here
[9] = target: NADPH oxidase 4 (Homo sapiens) (UniProt Q9NPH5); assay: NOX4-dependent H2O2 signal modulators, primary screen, NOX inhibitor project, cell-based, HEK293-NOX4, tetracycline-induced, Amplex Red fluorescence (AID 1160); conditions: 45 min, higher = more signal, called active from +8 up or from −8 down
[10] = target: NADPH oxidase 5 (Homo sapiens) (UniProt Q96PH1); assay: NOX5-dependent H2O2 signal modulators, primary screen, NOX inhibitor project, cell-based, HEK293-NOX5, Amplex Red fluorescence (AID 1161); conditions: HEK293-NOX5, ionomycin, 45 min, higher = more signal
[11] = A549 cell viability effects, profiling panel, calcein-AM fluorescence, 48 h, basal (AID 1162); conditions: higher = more signal; further: test concentration not given here
[12] = adipocyte viability effects, profiling panel, cell-based, 3T3-L1 adipocytes, calcein-AM fluorescence, 48 h, basal (AID 1163); conditions: 3T3-L1 adipocytes viability, higher = more signal; further: test concentration not given here
[13] = HepG2 cell viability effects, profiling panel, calcein-AM fluorescence, 48 h, basal (AID 1164); conditions: higher = more signal; further: test concentration not given here
[14] = MM1S cell viability effects, profiling panel, calcein-AM fluorescence, 48 h, basal (AID 1165); conditions: higher = more signal;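 further: viability of MM1S multiple myeloma cells under basal unstimulated conditions; test concentration not given here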
[15] = basal RPMI8226 viability, no added stimulus, profiling panel, cell-based, calcein-AM fluorescence, 48 h, PK04 Diversity Set (AID 1166); conditions: RPMI8226 myeloma viability, higher = more signal;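 further: cells grown under basal conditions without added stimulus; test concentration not given here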
[16] = basal HepG2 mitochondrial membrane potential changes, profiling panel, cell-based, JC-1 fluorescence, 24 h, 100 nL compound (AID 1167); conditions: higher = more signal; further: test concentration not given here
[17] = basal 3T3-L1 adipocyte mitochondrial potential changes, profiling panel, cell-based, JC-1 fluorescence, 3T3-L1 adipocytes, 24 h, 100 nL compound (AID 1168); conditions: JC-1 mitochondrial fluorescence, higher = more signal, called active from +8 up or from −8 down; further: test concentration not given here
[18] = basal RPMI8226 mitochondrial membrane potential changes, profiling panel, cell-based, JC-1 fluorescence, 24 h, 100 nL compound (AID 1169); conditions: RPMI8226 myeloma, JC-1 mitochondrial potential fluorescence, higher = more signal; further: test concentration not given here
[19] = basal MM1S mitochondrial membrane potential changes, profiling panel, cell-based, JC-1 fluorescence, 24 h, 100 nL compound (AID 1170); conditions: higher = more signal; further: test concentration not given here
[20] = A549 lung cancer cell viability effects, profiling panel, resazurin fluorescence, 24 h, PK04 Diversity Set (AID 1171); conditions: higher = more signal, called active from +8 up or from −8 down; further: test concentration not given here

NADPH oxidase 2 (Homo sapiens), sequence (P04839 whole entry, looked up): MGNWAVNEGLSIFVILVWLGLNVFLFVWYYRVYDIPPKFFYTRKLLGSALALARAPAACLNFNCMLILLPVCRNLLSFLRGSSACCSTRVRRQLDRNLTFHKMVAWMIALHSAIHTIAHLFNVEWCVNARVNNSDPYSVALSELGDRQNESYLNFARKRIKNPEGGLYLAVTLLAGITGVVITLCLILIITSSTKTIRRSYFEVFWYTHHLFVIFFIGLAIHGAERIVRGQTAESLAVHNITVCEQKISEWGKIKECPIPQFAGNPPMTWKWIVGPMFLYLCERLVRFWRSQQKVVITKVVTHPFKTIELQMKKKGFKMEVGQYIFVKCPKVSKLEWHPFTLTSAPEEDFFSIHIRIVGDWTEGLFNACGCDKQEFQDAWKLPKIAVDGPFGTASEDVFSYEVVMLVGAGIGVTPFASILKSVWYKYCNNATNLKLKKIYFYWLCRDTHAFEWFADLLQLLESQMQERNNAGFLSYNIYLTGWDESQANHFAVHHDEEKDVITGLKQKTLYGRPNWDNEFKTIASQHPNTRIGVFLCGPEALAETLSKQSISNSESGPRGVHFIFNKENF
NADPH oxidase 4 (Homo sapiens), sequence (Q9NPH5 whole entry, looked up): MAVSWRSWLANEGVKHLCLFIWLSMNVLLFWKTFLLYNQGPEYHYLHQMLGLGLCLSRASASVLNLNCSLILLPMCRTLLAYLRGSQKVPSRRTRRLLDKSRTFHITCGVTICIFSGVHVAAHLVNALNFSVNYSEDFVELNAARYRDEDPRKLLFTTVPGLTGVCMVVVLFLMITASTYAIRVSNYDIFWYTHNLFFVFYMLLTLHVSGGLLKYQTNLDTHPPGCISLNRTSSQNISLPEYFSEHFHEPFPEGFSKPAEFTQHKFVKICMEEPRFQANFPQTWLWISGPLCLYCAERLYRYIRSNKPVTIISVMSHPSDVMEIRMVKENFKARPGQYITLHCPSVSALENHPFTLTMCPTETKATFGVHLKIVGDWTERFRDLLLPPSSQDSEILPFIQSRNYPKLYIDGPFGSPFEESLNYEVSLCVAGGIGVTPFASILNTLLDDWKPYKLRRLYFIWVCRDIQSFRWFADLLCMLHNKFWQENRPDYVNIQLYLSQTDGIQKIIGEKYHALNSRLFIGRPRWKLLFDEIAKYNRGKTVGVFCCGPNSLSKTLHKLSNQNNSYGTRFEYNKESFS
NADPH oxidase 5 (Homo sapiens), sequence (Q96PH1 whole entry, looked up): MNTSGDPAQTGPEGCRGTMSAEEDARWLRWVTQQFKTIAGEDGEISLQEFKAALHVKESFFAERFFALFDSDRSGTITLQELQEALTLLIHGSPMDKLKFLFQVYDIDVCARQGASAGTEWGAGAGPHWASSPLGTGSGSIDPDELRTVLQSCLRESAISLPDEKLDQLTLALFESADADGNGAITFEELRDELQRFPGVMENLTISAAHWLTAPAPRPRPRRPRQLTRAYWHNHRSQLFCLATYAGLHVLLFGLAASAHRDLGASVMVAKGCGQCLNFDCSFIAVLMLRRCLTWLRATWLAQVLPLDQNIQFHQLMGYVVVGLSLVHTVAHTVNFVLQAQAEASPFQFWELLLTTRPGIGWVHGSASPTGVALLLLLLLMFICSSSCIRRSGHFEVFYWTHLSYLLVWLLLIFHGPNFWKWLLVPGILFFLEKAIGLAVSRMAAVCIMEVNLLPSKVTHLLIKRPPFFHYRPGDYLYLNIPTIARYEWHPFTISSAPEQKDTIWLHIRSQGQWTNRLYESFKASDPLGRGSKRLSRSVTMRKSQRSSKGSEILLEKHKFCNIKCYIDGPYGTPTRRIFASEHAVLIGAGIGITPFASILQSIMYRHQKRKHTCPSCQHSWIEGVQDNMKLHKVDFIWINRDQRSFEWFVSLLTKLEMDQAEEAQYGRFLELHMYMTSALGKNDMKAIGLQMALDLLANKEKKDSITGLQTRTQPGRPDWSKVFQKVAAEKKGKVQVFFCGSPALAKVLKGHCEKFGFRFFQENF

| SMILES | z-score [1] | composite z-score [2] | z-score [3] | z-score [4] | z-score [5] | z-score [6] | z-score [7] | z-score [8] | z-score [9] | z-score [10] | z-score [11] | z-score [12] | z-score [13] | z-score [14] | z-score [15] | z-score [16] | z-score [17] | z-score [18] | z-score [19] | z-score [20] |
| --- | --- | --- | --- | --- | --- | --- | --- | --- | --- | --- | --- | --- | --- | --- | --- | --- | --- | --- | --- | --- |
| CCCCCN1CC=CC23O[C@@H]4C=CCOC(=O)[C@@H]4[C@H]2C(=O)N(CCCO)[C@@H]3C1=O (stereo not given in full) | 3.22 (inactive) | -0.149 | -0.322 (inactive) | -0.397 (inactive) | 0.993 (inactive) | -0.501 (inactive) | 0.724 | -0.169 (inactive) | -0.724 (inactive) | -1.14 | -0.279 | 2.21 | -0.721 | 0.364 | -0.0478 | -1.29 | -0.883 (inactive) | -0.022 | 0.208 | -0.15 (inactive) |
| [N-]=[N+]=NCc1ccccc1C[C@]1(C(=O)NCCN2CCOCC2)N=C(c2ccc(OCCCO)cc2)O[C@H]1c1ccccc1N=[N+]=[N-] | 0.991 (inactive) | 0.586 | 34.3 (active) | 31.4 (active) | 2.82 (inactive) | 8.68 (active) | -0.176 | -1.69 (inactive) | 0.636 (inactive) | -0.368 | -0.872 | 0.233 | -1.61 | -1.68 | -0.806 | 0.815 | 0.707 (inactive) | -1.02 | -1.16 | -0.901 (inactive) |
| O=C1O[C@@H](c2ccccc2)[C@@H](c2ccccc2)N2[C@@H](c3ccc(O)cc3)[C@]3(C(=O)Nc4ccc(C#CC5(O)CCCCCC5)cc43)[C@@H](C(=O)N3CCCCCCC3)[C@H]12 | 0.489 (inactive) | 2.77 | 1.32 (inactive) | 0.836 (inactive) | 1.17 (inactive) | 0.564 (inactive) | 0.181 | 1.1 (inactive) | 1.09 (inactive) | 0.682 | 0.476 | 0.49 | 1.04 | 0.0939 | -1.34 | -1.36 | 0.076 (inactive) | -0.764 | -0.664 | -0.314 (inactive) |
| Cc1ccc(S[C@]2(C(=O)NCC(C)C)CC(=O)N(Cc3ccccc3Cl)[C@@H]2c2ccc(CO)cc2)cc1 | -0.132 (inactive) | -0.188 | 1.14 (inactive) | 0.61 (inactive) | -0.23 (inactive) | 0.0839 (inactive) | 0.534 | -1.85 (inactive) | 0.717 (inactive) | -0.393 | 1.63 | 0.114 | -0.45 | -0.226 | 0.845 | -0.595 | -0.254 (inactive) | -0.492 | 0.767 | -0.0989 (inactive) |
| O=C1C2C=CC(C(O)c3ccc(B(O)O)cc3)N(Nc3ccccc3)C2C(=O)N1c1ccccc1 (stereo not given) | -1.52 (inactive) | 0.0315 | 1.07 (inactive) | -0.447 (inactive) | 0.977 (inactive) | -0.447 (inactive) | 0.64 | -3.57 (inactive) | -5.02 (inactive) | -7.63 | -1.52 | -0.305 | -1.38 | -1.74 | -2.12 | -2.75 | -0.654 (inactive) | -0.162 | -0.613 | -0.742 (inactive) |
| C[C@]1(C(=O)NCc2ccccc2)c2ccccc2C(=O)N(Cc2ccc(OC(F)(F)F)cc2)[C@H]1c1ccc(CO)cc1 | 1.17 (inactive) | -0.142 | 3.54 (inactive) | -0.18 (inactive) | -0.495 (inactive) | -0.779 (inactive) | 0.843 | -0.944 (inactive) | -1.33 (inactive) | -0.499 | 1.84 | 1.12 | 1 | 0.318 | 0.346 | 3.56 | 0.777 (inactive) | -0.584 | -0.0466 | 1.46 (inactive) |
| O=c1cccc(C=Cc2ccccc2)o1 | 0.465 (inactive) | -0.29 | 2.92 (inactive) | 0.88 (inactive) | 0.488 (inactive) | 0.931 (inactive) | -0.39 | 0.165 (inactive) | -0.562 (inactive) | -0.0341 | -0.523 | -0.601 | 0.645 | -0.571 | -0.743 | 0.053 | 0.355 (inactive) | 0.629 | -0.969 | 0.261 (inactive) |
| O=C1O[C@@H](c2ccccc2)[C@@H](c2ccccc2)N2[C@@H](c3ccc(OCCO)cc3)[C@]3(C(=O)Nc4ccccc43)[C@@H](C(=O)Nc3nc4ccccc4s3)[C@H]12 | 0.515 (inactive) | 0.919 | 5.55 (inactive) | 2.55 (inactive) | 1.37 (inactive) | 2.01 (inactive) | 0.298 | 1.68 (inactive) | 1.24 (inactive) | 1.63 | -0.328 | -0.343 | 0.27 | -0.829 | -1.17 | -3.31 | 2.07 (inactive) | -1.05 | -1.86 | -1.4 (inactive) |
| COCCOC(=O)N1C(=O)[C@@]2(c3cc(C#CC4=CCCCC4)ccc31)[C@H](C(=O)NC[C@H](O)c1ccccc1)[C@H]1C(=O)O[C@H](c3ccccc3)[C@H](c3ccccc3)N1[C@@H]2c1ccc(O)cc1 | 1.8 (inactive) | 0.265 | 0.602 (inactive) | 0.793 (inactive) | 0.0873 (inactive) | 0.554 (inactive) | -0.176 | 1.2 (inactive) | 0.349 (inactive) | 1.22 | -0.144 | 1.3 | -0.34 | -2.81 | -3.45 | -2.71 | 1.35 (inactive) | -0.657 | 0.0116 | -1.09 (inactive) |
